# Measured values taken from PubChem BioAssay (NCI).
# This is part of a sample that, as a whole, favours compounds with a hit. Of some 83,000 tested, about 20% had one in any assay.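 Values shown are percent growth following 48 h exposure of cells in 96-well plates to a single concentration of compound; below 10 was considered active.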 Active and inactive are the calls of the source.
# System: DU-145 prostate
# Assay: NCI-60 one-dose screen, 48 h (100 = growth as untreated, 0 = no growth, -100 = all killed)
# Details: 10 µM
row,SMILES,growth
1,CCC(O)c1ccc(Br)cc1NC(=O)c1cccc(Cl)c1 (stereo not drawn),27.9% (inactive)
2,CCCCn1c(=O)[nH]c(N)c(C(c2ccc(Cl)cc2)c2c(N)[nH]c(=O)n(CCCC)c2=O)c1=O,65.7% (inactive)
3,COc1ccc(C(=O)/C=C/c2cc(-c3ccc4c(c3)OCO4)n[nH]2)cc1OC,39.7% (inactive)
4,COc1ccc2oc(=O)cc(C(c3ccc[nH]3)c3ccc[nH]3)c2c1,13.3% (inactive)

# System: K-562 leukemia
# Assay: as above
# Details: 10 µM
row,SMILES,growth
1,CCCCCCCCCCCC(=O)NCCCN(C)C,59.4% (inactive)
2,Nc1ccc(C2=CC(c3ccc(Cl)cc3)N3C=CSC3=N2)cc1 (stereo not drawn),3.22% (active)
3,CC(=O)n1nc(C(=O)OC(C)(C)C)c2cc(F)c(F)cc21,110% (inactive)
4,COC(=O)c1c(C)nc(Nc2nc3ccccc3s2)nc1-c1ccc(Cl)cc1Cl,91.2% (inactive)
5,O=C(O)CCCCSCCCCC(=O)O,97.7% (inactive)
6,COc1cc(-c2nc3ccc(C)cc3[nH]2)ccc1OCC(=O)N=Nc1c(O)[nH]c2ccccc12,-62.9% (active)
7,CC1=CSC2=NC(c3ccc(Cl)c(Cl)c3)=CC(c3ccc(Cl)cc3)N12 (stereo not drawn),17% (inactive)
8,COc1ccc(Nc2ccnc(N3CCN(c4ccnc5cc(Cl)ccc45)CC3)n2)cc1,2.55% (active)
9,Cn1cnc([N+](=O)[O-])c1/C=C1\Oc2ccc(Cl)cc2C1=O,52.4% (inactive)
10,CCOC(=O)Cn1nnc(-c2ccc(OCc3ccccc3F)cc2)n1,53% (inactive)
11,COc1ccc(/C(CS(=O)(=O)c2ccccc2)=N\O)cc1,103% (inactive)
12,COc1ccc(S(=O)(=O)Nc2cc(/C=C\c3cc(OC)c(OC)c(OC)c3)ccc2OC)cc1,11.1% (inactive)
13,COc1ccc2nc(C)cc(Nc3ccc(Cl)cc3)c2c1,97.9% (inactive)
14,COc1cc(-c2nc3ccc(C)cc3[nH]2)ccc1OCc1nnc(-c2ccc(CC(C)C)cc2)o1,46% (inactive)
15,Cc1noc(C)c1-c1ccc2nc(NC(=O)[C@H]3CCN(C#N)C3)cn2c1,40.5% (inactive)
16,COc1ccc(COC(=O)CC(C)C)cc1,96.1% (inactive)
17,Cc1ccc(-n2nnc3c(sc4ccccc43)c2=O)cc1,80.3% (inactive)
18,Nc1ccn([C@@H]2O[C@H](COP(=O)(O)O[C@@H]3C[C@H](n4cc(F)c(=O)[nH]c4=O)O[C@@H]3COP(=O)(O)O[C@@H]3C[C@H](n4cc(F)c(=O)[nH]c4=O)O[C@@H]3COP(=O)(O)O[C@@H]3C[C@H](n4cc(F)c(=O)[nH]c4=O)O[C@@H]3COP(=O)(O)O[C@@H]3C[C@H](n4cc(F)c(=O)[nH]c4=O)O[C@@H]3COP(=O)(O)O[C@@H]3C[C@H](n4cc(F)c(=O)[nH]c4=O)O[C@@H]3COP(=O)(O)O[C@@H]3C[C@H](n4cc(F)c(=O)[nH]c4=O)O[C@@H]3COP(=O)(O)O[C@@H]3C[C@H](n4cc(F)c(=O)[nH]c4=O)O[C@@H]3COP(=O)(O)O[C@@H]3C[C@H](n4cc(F)c(=O)[nH]c4=O)O[C@@H]3COP(=O)(O)O[C@@H]3C[C@H](n4cc(F)c(=O)[nH]c4=O)O[C@@H]3COP(=O)(O)O[C@@H]3C[C@H](n4cc(F)c(=O)[nH]c4=O)O[C@@H]3COP(=O)(O)OCCOCCOCCOCCOCCOCCO)[C@H](O)C2O)c(=O)n1 (stereo partly drawn),53.8% (inactive)
19,COc1ccc(-c2nnc(COc3ccc(NC(=O)Nc4cccc(C(F)(F)F)c4)cc3F)o2)cc1,45.3% (inactive)
20,Fc1ccc(Nc2ccnc(N3CCN(c4ccnc5cc(Cl)ccc45)CC3)n2)cc1,16% (inactive)
21,CCOC(=O)c1cc(-c2ccccc2)nc(N)n1,104% (inactive)
22,CC1(CO)CCCC12OCCO2 (stereo not drawn),100% (inactive)
23,CCc1c(C)[nH]c(=O)c(C(N)=O)c1C#N,114% (inactive)
24,CCOc1ccc2c(c1)CC[C@@H]1[C@@H]2CC[C@]2(C)[C@@H](O)[C@@H](O)C[C@@H]12,91.8% (inactive)
25,COc1ccc(OC)c([N+](=O)[O-])c1C=O,42.4% (inactive)
26,CCOC(=O)Nc1ccc2c(c1)C(=O)N(CC)c1ccccc1O2,8.79% (active)
27,Cc1ccc(C)c2c1sc1nc3n[nH]c(N)c3c(=N)n12,98.3% (inactive)
28,c1ccc(CC(NCCNC(Cc2ccccc2)c2ccccc2)c2ccccc2)cc1 (stereo not drawn),-25.7% (active)
29,Cc1ccc2nc(-c3ccc(OCC(=O)N=Nc4c(O)[nH]c5ccccc45)cc3)[nH]c2c1,5.23% (active)
